MRP reversal = reversal of MRP1-mediated doxorubicin resistance, primary screen, H69AR cells, doxorubicin co-treatment; 0.04% of 85,000 active; H69AR cells + 2 uM doxorubicin, CellTiter-Glo, 72 h; differential viability (reversal), % at 10 µM;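 active = viability drop by adding the cancer drug above about 55%, with treated viability meeting a 40% cutoff, limit read from the data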;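 also: viability without doxorubicin minus viability with 2 µM doxorubicin for each compound; larger differential means the compound sensitizes cells more to doxorubicin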
MRP1 act = H69AR viability gain despite doxorubicin, primary screen, MRP-1 activator project, H69AR cells, CellTiter-Glo. viability rescue. viability increase, % at 10 µM. 0.61% of 140,000 active;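 active = viability gain under doxorubicin at or above a set limit, the compound median plus 3 SD, cut at about 4.7% in these data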;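 also: MRP-1 overexpressing cells given doxorubicin 25 µM after compound pretreatment; 18-22 h compound pretreatment then 72 h with doxorubicin before readout; 0% = doxorubicin-only wells and 100% = vehicle-treated cells without doxorubicin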
sdo1 growth = growth rescue of sdo1-depleted yeast, primary screen, S. cerevisiae, bone marrow failure model; z-score at 10 µM; 0.21% of 140,000 active; AID 817, 2007; S. cerevisiae sdo1-depleted JHY4D growth rescue, OD600 30 h; hits give high values; pdr5 snq2 efflux-pump mutant strain;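 active = z-score above 3 at both the 24 hr and the 30 hr optical density reads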;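 also: z-score against mean and SD of all compound wells on the same plate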
Candida biofilm = clotrimazole potentiators killing Candida biofilms, primary screen, with clotrimazole, Alamar Blue; C. albicans biofilm + clotrimazole; inhibition, % at 6 µM; 0.14% of 85,000 active;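 active = inhibition above 20%; inactive = inhibition below 20%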;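 also: preformed 24 hr biofilms exposed to compound for 48 hr; 0% = biofilm without compound and 100% = blank killed by clotrimazole plus chlorhexidine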
sdo1 rescue conf = SDO1-depleted yeast growth rescue, concentration-response, diseases of bone marrow failure, JHY4D, OD600; S. cerevisiae JHY4D (SDO1-depleted) growth rescue, 30 h; hits give high values; efflux-deficient strain, SNQ2 and PDR5 mutated; 44% of 440 active; AID 949, 2007; shares compounds with sdo1 growth; OD recovery (no concentration beside the values);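 active = yeast growth recovered at 30 hours, either rising with dose fitted slope above 0.001 or with average optical density gain above 0.07, some results past the limit were not filed as active; inactive = growth falling with dose or no effect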;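 also: gain in OD600 from 0 h to 30 h averaged across all seven doses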
Active calls of the source: *; . = no result given. Shown are actives, neighbours in structure and some others; about 0.98% of the full set was active somewhere.

SMILES	MRP reversal	MRP1 act	sdo1 growth	Candida biofilm	sdo1 rescue conf
COc1ccc(C(CNC(=O)c2cc(C)oc2C)N2CCOCC2)cc1 (centres undefined)	-4	-1	1.5	9	0.082*
Cc1nn(CC(O)CN2c3ccccc3Sc3ccccc32)c(C)c1Br (centres undefined)	-14	-1	4.5*	3	0.045
Cc1n[nH]c(=S)n(/N=C/c2ccccn2)c1=O	8	6.0*	1.6	9	.
Cc1nc(SCC(=O)Nc2cc(Cl)ccc2[N+](=O)[O-])nc(C)c1C	.	-2	-0.87	.	.
CCOc1ccc(C(=O)NC(=S)Nc2ccccc2OC)cc1[N+](=O)[O-]	.	-1	1.5	.	0.077*
COc1ccc(CN=C2NC(=O)CC(C(=O)Nc3ccc(F)cc3)S2)cc1 (centres undefined)	.	6.7*	1.2	.	.
COc1ccc(/C=N/NC(=O)CC2N=C(Cc3ccccc3)NNC2=O)cc1OC (centres undefined)	.	0	0.09	.	.
CC1(C)Cc2c(c(N3CCOCC3)nc3sc4c(NCc5ccccc5)nnnc4c23)CS1	0	-3	-0.38	6	.
CCOc1ccc(N(CC(=O)NCc2ccccc2)S(C)(=O)=O)cc1	-7	-1	5.5*	6	0.086*
CCC(CC)C(=O)Nc1cc(C(=O)OC)ccc1C(=O)OC	.	-1	10*	.	0.025
COc1ccccc1S(=O)(=O)Cc1ccc(C(=O)N2CCOCC2)o1	6	-3	3.2*	-1	0.044
COc1ccc(C2OCC3(CO2)SC(=O)NC3=O)cc1 (centres undefined)	.	-2	0.79	.	.
COc1ccc(NC(=O)c2cc(-c3ccc(OC)c(OC)c3)on2)cc1OC	9	-2	1.8	5	0.068
N#Cc1nc(COc2ccc(F)cc2)oc1N1CCN(Cc2ccccc2)CC1	0	2	-2.7	0	.
CCOC(=O)c1sc(=S)n(-c2ccccc2)c1N	10	0	4*	9	0.056
COc1ccc(-c2nc3ccccc3o2)cc1NC(=O)c1ccc(Br)o1	-21	-1	2.1	6	0.064*
COc1ccc(/C=N/NC(=O)C(C)n2cnc3ccccc3c2=O)cc1 (centres undefined)	.	-3	-0.01	.	.
O=c1c2cnn(-c3ccccc3)c2ncn1Cc1ccccc1F	.	1	9.5*	.	0.039
COc1cccc(N=C2SC(C(=O)Nc3ccc(F)cc3)CC(=O)N2C)c1 (centres undefined)	-20	-3	0.3	-3	.
O=C(CSc1ncn[nH]1)NCCOc1ccccc1	-12	0	1.2	1	.
CC(C)c1ccc(/C=N/NC(=O)c2c(Cl)cnn2C)cc1	.	1	5.1*	.	0.091*
Cc1nnc(NC(=O)CSc2ncnc3c2cnn3-c2ccccc2C)s1	.	-1	1.5	.	0.042
CCN(CC(=O)Nc1ccc([N+](=O)[O-])cc1OC)CC(=O)NC(C)(C)C	.	-2	1.2	.	.
COc1ccc(C)cc1NC(=O)C1CCCN(S(=O)(=O)c2cnc[nH]2)C1 (centres undefined)	-1	-3	1.2	-1	.
S=C(NCc1ccccn1)Nc1cccc(Cl)c1	.	-1	-0.32	.	.
SMILES	MRP reversal	MRP1 act	sdo1 growth	Candida biofilm	sdo1 rescue conf
Cc1nn(Cc2ccc(Br)cc2)c(C)c1NC(=O)c1nn(C)cc1Cl	-4	2	15*	0	0.05
CCn1c2ccccc2c2cc(NC(=O)c3cccc(OC)c3)ccc21	.	-1	-1	.	.
O=C(COc1ccc(Br)cc1)c1ccc2c(c1)CCCC2	.	5.1*	-0.19	.	.
COc1ccccc1/C=C1\SC(=S)N(Nc2nc(C)cc(C)n2)C1=O	.	-1	0.25	.	.
O=C(CCCN1C(=O)c2ccccc2C1=O)NCC1CCCO1 (centres undefined)	4	-3	2	6	0.035
O=C(Cc1ccccc1)NC(Nc1ccccc1)C(Cl)(Cl)Cl (centres undefined)	.	-5	0	.	.
Cc1sc2nc3c(SC(C)C(=O)O)cc(C(=O)c4ccccc4O)cn3c(=O)c2c1C (centres undefined)	.	-2	0.87	.	.
CC(/C=N/NC(=O)c1c(Br)cnn1C)=C\c1ccccc1	.	1	-0.65	.	.
O=c1c(-c2nnc(SCc3ccc(Cl)cc3)o2)cccn1Cc1ccccc1	.	5.4*	-1.3	.	.

Assay outcomes deposited in PubChem by several laboratories.
